Laboratory results as given in PubChem BioAssay AID493076 (National Center for Advancing Translational Sciences (NCATS), 2011).
The other results are listed elsewhere or left out. Records with an inconclusive call do not appear. Calls of active or inactive are those of the source. Calls follow the shape of the dose curve; as a rule, active = well fitted curve in the direction sought with a large enough effect; inconclusive = small, poorly fitted or top-dose-only effect, or effect the other way, or another doubt; inactive = no such curve, though single readings can be large or run the other way. Residues, ends and D or L forms follow the SMILES beside them. *: point of attachment. OPac = O=C(CO*)c1ccccc1; Bz = O=C(c1ccccc1)*

What follows are molecules tested against Thyrotropin-releasing hormone receptor (Homo sapiens) (UniProt P34981) (assay: qHTS for Small Molecule Agonists and Allosteric Enhancers of Human TRH Receptor: Confirmation Screen for Enhancers). Settings: TRH receptor cell assay, enhancer confirmation qHTS; series mostly up to 46.1 µM.
Description: NIH Chemical Genomics Center [NCGC]
NIH Molecular Libraries Probe Centers Network [MLPCN]
Assay Submitter (PI): Marvin Gershengorn
This project aims to identify small drug-like molecules that activate (agonists) the thyrotropin releasing hormone (TRH) receptor (TRHR) or enhance its TRH-stimulated activity (allosteric enhancers). TRHR, a drug-accessible cell surface receptor expressed in specific brain regions, and its ligand TRH have been implicated in several central nervous system disorders, including depression and anxiety. Small molecule TRHR agonists or allosteric enhancers that are metabolically stable and able to cross the blood-brain barrier might serve as probes to elucidate the roles of brain TRH receptors in animal models, and might be valuable as lead compounds for the development of drugs to treat patients with central nervous system disorders.
Upon TRHR-Gq activation in TRHR cells, intracellular calcium is released from stores in the endoplasmic reticulum. […] This primary screen measures compound-induced enhancement of an EC20 stimulation of the receptor by its native ligand.
For the HTS assay freshly prepared cells are plated at a density of 2000/well in 3 ul of complete DMEM medium containing 10% serum in 1536-well plates and cultured over night at 37 C in a humidified incubator with 5% CO2. The next day, 2 ul of a no wash calcium dye (ABD Bioquest) was added to the cells and plates were incubated at room temperature for 1 hour. For the assay, assay plates were loaded into the FDSS kinetic plate reader. A 10 cycle (1 second/cycle) baseline measurement is taken and then the FDSS online 1536 pintool delivers 23 nl of compound library (as well as TRH controls) to the plate. The plate is measured for kinetically at 1 cycle/sec for 180 seconds and is considered to be the agonist portion of the assay (eg, compounds which activate a positive calcium response during this portion are flagged as potential agonists). Following the 180 second read, 1 ul of either an EC20 (positive modulation assay) is delivered by an onboard pipette head. Measurements are taken kinetically for an additional 180 seconds.
TRHR FDSS Screening Protocol
1. Reagent, 3 uL 2000 cells/well 1536 TC treated Black plate in media containing 10% FCS
2. Time, 18 hours, 33.5C 5% CO2 (cells grown at 37C)
3. Reagent, 2 uL ABD fluo-8 Ca dye
4. Time, 30 min-1.5hrs hours, Room temp (6 plates/batch)
5. Detector, EX 480/EM 530C, FDSS 10 cycles baseline (1sec/cycle)
6. Compound, 23 nL of stock solution from library
7. Detector, EX 480/EM 530C, FDSS 230 cycles (1sec/cycle) Agonist mode
8. Compound, 1 ul EC20 of TRH made up in HEPES HBSS, 10 nM final
9. Detector, EX 480/EM 530C, FDSS 100 cycles (1sec/cycle) Potentiator mode

Sequence of Thyrotropin-releasing hormone receptor (Homo sapiens) (P34981 whole entry, looked up): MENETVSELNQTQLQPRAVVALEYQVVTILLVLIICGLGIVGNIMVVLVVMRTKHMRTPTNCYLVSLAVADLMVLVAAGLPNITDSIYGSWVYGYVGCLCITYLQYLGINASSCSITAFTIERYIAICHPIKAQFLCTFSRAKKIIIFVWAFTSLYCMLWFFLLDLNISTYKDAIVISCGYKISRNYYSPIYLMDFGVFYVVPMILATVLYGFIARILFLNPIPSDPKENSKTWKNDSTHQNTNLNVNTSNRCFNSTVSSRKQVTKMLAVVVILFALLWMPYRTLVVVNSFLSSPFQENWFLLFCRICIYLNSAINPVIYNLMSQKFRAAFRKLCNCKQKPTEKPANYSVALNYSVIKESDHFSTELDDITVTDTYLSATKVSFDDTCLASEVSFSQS

outcome, inactive:
Cc1ccc(-c2cn(S(=O)(=O)c3cccc([N+](=O)[O-])c3)nc2N)cc1
c1cnc(N2CCN(c3ccc4ccccc4n3)CC2)nc1
O=C1C(=O)N(CCCO)C(c2ccccc2)/C1=C(\O)c1ccc(Br)cc1 (stereo not given)
CN(C(=O)CSc1nnc(Nc2ccccc2)s1)C1CCS(=O)(=O)C1 (stereo not given)
CC1(C)Cc2c(cnn2-c2cccc(F)c2)C(NC(=O)c2cc[n+]([O-])cc2)C1 (stereo not given)
COc1cc(C2C3=C(CCCC3=O)OC3=C2C(=O)CCC3)ccc1OCC(=O)Nc1ccccc1
C/C(=N/OC(=O)c1ccc(Br)cc1)c1ccc(C)cc1
CCOc1cc(CN2CCCC(CO)(Cc3ccc(F)cc3F)C2)ccc1OC (stereo not given)
COc1ccc(CCn2ccc(O)c(Cc3ccc(Cl)cc3Cl)c2=O)cc1OC
O=C1NC(=O)C2C1C(c1ccc([N+](=O)[O-])cc1)=NN2Cc1ccccc1 (stereo not given)
C/C(=C\c1ccco1)CN1CCC(N2CCC(C(=O)N3CCOCC3)CC2)CC1
Cc1cccn2c(=O)c3cc(C(=O)NC4CCCCC4)sc3nc12
N#Cc1ccc(Oc2cc(C(F)(F)F)nc(-c3ccccn3)n2)cc1
O=C(Nc1ccccc1)c1cccnc1Nc1ccccc1
Cc1cc(S(=O)(=O)c2cc3ccc(O)c(C)c3oc2=O)ccc1F
CC(=O)c1cc(NC(=O)c2ccccc2)c(=O)oc1/C=C/N(C)C
CSc1nnnn1-c1c(C)cc(C)cc1C
O=c1o[nH]c(-c2ccccc2)c1N=Nc1c(F)cccc1Cl
O=C(CN1C(=O)c2cccc3cccc1c23)Nc1ccccc1
CC(=O)N1CCN(CC(=O)Nc2ccc(C)c(F)c2)CC1
Cc1cc(C)c2nc3nc(C)cc(C)c3c(N)c2c1
Cn1cccc1C1(C(F)(F)F)NCCNC1=O (stereo not given)
CCOC(=O)C1=C(O)/C(=C/c2cc(C)n(-c3ccccc3)c2C)N=C1C
O=C(CNC(=O)c1ccccc1)NCC(=O)OCC(=O)c1ccccc1 (Bz-Gly-Gly-OPac)
Cc1cc(C(=O)CCl)c(C)n1CC1COc2ccccc2O1 (stereo not given)
CCc1nnc(NC(=O)[C@@H](NC(=O)c2cccc(C)c2)C(C)C)s1
CC(=O)n1c(C=Nc2ccccc2)c(O)c2ccccc21
NC(N)=Nc1nc(-c2ccccc2)c2cc(Cl)ccc2n1
CCOc1ncccc1C(=O)OCC(=O)N1c2ccccc2CC1C (stereo not given)
Cc1ccc(S(=O)(=O)N2CCN(CC(=O)N/N=C/c3ccc(Br)s3)CC2)cc1
Cc1c(/C=N\NC(=O)c2cc3ccccc3o2)c2ccccc2n1C
O=c1[nH]c2cccnc2n(CCNc2ncc(C(F)(F)F)cc2Cl)c1=O
NS(=O)(=O)c1cccc(NC(=O)CSc2nc3ccccc3n2-c2ccccc2)c1
Cc1csc(CN(C)C(=O)CC2C(=O)NCCN2CC(C)(C)C)n1 (stereo not given)
Cc1ccc(Cl)c(OCC(=O)N2CCc3ccccc3C2)c1
COc1cc(/C=C(\C#N)c2nc3ccccc3[nH]2)ccc1O
CCc1ccccc1NC(=O)/C(=C/c1ccccc1)c1ccccc1
COC(=O)C1=C(C)NC2=C(C(=O)c3ccccc32)C1c1ccc(-c2ccc(C(=O)O)cc2)o1 (stereo not given)
COc1ccc(Cl)cc1NC(=O)CN(C)Cc1ccc(OC)c(OC)c1
CC1=C(C)CC(C(=O)NC(C)CCc2ccccc2)C(C(=O)O)C1 (stereo not given)
